Test results reported in the supplement of paper PMC10849652.
About 7,900 targets were measured; listed, in parts, are those with a hit and a random draw of the rest. About 0.6% of all pairs of compound and target were hits. A number with no mark means an inactive call.

Assays:
Assay in all cases: log2 fold change, soluble protein after heating vs DMSO (PISA); higher = thermal stabilisation; K562 cells, 10 uM, 30 min; active = over 0.2 and 3.5 SD of the protein, either way, in both replicates (recomputed)
[1] = compound: C1COCCN1CCN2C3=CC=CC=C3N=C2NC(=O)C4=CC(=CC=C4)[N+](=O)[O-] [IRAK-1-4 Inhibitor I]
In short: (§1)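 K562 cells at 2×10^6 cells/mL were exposed to 10 μM compound for 30 min, then aliquots were heated for 3 min across 48°C-58°C, pooled, and extracted in PBS containing 0.5% NP-40 at 4°C. The supernatant after 21,000xg for 90 min was taken as soluble protein and measured by TMTpro 16plex LC-MS/MS with channel sums equalised. Thermal stability is reported relative to control samples, with values from duplicates. Fold changes are given on a log2 scale.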

[2] = compound: C=CC(=O)N1CCC[C@@H](n2nc(-c3ccc(Oc4ccccc4)cc3)c3c(N)ncnc32)C1 [ibrutinib]
In short: as §1

[3] = compound: CC(=O)c1cnc2ccc(-c3cc(Cl)c(O)c(Cl)c3)nc2c1N[C@H]1CC[C@H](CN(C)C)CC1
In short: as §1

[4] = compound: CC(C)(C)Cn1c(N)nc2ccc(-c3[nH]c(C(C)(C)C)nc3-c3ccc(F)cc3)nc21 [ralimetinib]
In short: as §1

[5] = compound: CC(C)(O)CC(=O)NCCn1ccc2ncnc(Nc3ccc(Oc4cccc(C(F)(F)F)c4)c(Cl)c3)c21
In short: as §1

[6] = compound: CC(C)C1=C2N=C(C=C(N2N=C1)NCC3=CC=CC=C3)NCCCCCCN
In short: as §1

[7] = compound: CC(C)C[C@@H](C=O)NC(=O)[C@H](CC(C)C)NC(=O)[C@H](CC(C)C)NC(=O)OCc1ccccc1
In short: as §1

[8] = compound: CC(C)N(C[C@H]1O[C@@H](n2cnc3c(N)ncnc32)[C@H](O)[C@@H]1O)[C@H]1C[C@@H](CCc2nc3cc(C(C)(C)C)ccc3[nH]2)C1 [pinometostat]
In short: as §1

[9] = compound: CC1=C(C(CC(=O)N1)C2=CC=C(C=C2)C(F)(F)F)C(=O)NC3=C(C=C4C(=C3)C=NN4)F
In short: as §1

[10] = compound: CC1=C(C2=C(C=C1)C(=O)C3=CC=CC=C3N2CCCN)C
In short: as §1

Sequence of UniProt Q96HV5 (Q96HV5 whole entry, looked up): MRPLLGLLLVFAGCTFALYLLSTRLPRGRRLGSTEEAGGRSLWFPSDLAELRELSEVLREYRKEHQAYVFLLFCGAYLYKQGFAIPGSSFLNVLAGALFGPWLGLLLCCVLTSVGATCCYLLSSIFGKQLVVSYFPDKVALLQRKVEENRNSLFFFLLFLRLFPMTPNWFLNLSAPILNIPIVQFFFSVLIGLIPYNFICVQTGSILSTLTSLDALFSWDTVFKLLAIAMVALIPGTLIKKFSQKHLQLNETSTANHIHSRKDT
Sequence of UniProt O75717 (O75717 whole entry, looked up): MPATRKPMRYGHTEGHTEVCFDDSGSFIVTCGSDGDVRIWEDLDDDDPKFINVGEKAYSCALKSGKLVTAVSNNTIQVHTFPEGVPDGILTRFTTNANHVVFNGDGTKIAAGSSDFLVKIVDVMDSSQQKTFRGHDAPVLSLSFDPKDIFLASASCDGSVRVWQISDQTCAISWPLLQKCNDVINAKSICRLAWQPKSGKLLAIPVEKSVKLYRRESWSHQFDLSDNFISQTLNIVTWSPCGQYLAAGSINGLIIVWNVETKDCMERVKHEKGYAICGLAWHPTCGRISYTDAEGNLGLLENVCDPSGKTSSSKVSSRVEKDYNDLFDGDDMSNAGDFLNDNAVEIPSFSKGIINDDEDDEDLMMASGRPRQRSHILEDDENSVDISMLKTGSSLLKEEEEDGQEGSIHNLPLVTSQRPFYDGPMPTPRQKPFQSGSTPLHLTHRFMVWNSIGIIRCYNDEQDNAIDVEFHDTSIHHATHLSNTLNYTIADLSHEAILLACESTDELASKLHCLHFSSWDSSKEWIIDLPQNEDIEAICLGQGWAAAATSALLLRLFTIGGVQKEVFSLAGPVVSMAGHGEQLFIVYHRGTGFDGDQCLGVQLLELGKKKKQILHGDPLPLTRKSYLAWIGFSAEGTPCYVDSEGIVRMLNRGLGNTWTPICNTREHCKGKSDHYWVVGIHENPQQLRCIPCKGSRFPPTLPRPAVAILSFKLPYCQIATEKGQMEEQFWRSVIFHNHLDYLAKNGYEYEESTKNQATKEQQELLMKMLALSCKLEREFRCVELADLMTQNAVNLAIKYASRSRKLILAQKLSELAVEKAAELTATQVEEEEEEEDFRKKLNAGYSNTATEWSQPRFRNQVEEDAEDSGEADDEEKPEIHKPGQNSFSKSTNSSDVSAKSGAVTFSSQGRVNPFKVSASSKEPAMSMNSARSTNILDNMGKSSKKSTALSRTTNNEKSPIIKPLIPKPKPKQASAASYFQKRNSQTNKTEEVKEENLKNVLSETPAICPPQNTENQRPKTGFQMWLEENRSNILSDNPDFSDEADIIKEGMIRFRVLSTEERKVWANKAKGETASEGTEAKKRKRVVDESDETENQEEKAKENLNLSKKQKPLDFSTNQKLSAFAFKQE
Sequence of UniProt O14773 (O14773 whole entry, looked up): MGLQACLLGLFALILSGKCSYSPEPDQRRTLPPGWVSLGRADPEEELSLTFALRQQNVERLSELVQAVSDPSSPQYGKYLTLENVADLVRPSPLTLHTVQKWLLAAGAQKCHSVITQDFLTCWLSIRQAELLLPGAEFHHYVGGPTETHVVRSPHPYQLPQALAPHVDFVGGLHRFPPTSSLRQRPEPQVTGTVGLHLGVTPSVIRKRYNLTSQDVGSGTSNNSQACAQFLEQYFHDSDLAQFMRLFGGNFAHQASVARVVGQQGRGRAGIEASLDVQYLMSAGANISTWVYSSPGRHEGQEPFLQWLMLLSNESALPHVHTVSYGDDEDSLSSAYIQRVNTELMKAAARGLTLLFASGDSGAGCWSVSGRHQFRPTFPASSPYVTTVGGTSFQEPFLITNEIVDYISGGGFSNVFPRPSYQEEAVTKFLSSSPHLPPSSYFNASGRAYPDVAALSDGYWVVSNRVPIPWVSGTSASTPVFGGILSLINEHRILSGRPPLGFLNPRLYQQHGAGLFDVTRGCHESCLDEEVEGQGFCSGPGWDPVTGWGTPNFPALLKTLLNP
Sequence of UniProt Q15629 (Q15629 whole entry, looked up): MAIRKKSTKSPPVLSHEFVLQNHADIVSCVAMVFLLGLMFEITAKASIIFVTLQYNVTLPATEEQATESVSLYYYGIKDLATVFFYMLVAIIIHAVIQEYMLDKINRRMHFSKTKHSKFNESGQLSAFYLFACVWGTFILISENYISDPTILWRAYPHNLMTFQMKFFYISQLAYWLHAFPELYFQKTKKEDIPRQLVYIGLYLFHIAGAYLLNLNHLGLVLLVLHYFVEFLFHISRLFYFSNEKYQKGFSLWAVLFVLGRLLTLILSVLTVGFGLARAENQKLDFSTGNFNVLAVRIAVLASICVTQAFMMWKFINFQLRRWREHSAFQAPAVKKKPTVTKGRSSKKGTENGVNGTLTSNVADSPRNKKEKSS
Sequence of UniProt Q9H269 (Q9H269 whole entry, looked up): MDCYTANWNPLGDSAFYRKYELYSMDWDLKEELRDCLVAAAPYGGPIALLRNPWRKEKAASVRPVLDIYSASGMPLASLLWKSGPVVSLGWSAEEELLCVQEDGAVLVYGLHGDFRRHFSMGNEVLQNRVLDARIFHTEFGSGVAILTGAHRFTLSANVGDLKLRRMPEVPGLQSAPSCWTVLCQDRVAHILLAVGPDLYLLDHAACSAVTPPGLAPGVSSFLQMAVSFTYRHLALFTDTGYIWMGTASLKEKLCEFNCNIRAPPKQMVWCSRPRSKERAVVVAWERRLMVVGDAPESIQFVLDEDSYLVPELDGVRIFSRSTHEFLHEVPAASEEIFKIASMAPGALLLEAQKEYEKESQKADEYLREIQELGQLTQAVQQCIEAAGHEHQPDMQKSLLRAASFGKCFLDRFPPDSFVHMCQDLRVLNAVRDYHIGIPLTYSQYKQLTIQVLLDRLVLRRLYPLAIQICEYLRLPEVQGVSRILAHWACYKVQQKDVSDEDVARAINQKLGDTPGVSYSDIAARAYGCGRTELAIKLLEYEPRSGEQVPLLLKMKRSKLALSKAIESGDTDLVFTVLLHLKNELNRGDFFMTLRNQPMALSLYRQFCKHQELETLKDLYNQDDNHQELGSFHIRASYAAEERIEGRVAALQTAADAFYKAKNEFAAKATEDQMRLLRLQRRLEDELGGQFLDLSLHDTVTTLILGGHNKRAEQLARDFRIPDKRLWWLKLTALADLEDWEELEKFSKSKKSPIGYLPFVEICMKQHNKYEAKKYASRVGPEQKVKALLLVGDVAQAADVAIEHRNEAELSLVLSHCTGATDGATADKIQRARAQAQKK
Sequence of UniProt O75674 (O75674 whole entry, looked up): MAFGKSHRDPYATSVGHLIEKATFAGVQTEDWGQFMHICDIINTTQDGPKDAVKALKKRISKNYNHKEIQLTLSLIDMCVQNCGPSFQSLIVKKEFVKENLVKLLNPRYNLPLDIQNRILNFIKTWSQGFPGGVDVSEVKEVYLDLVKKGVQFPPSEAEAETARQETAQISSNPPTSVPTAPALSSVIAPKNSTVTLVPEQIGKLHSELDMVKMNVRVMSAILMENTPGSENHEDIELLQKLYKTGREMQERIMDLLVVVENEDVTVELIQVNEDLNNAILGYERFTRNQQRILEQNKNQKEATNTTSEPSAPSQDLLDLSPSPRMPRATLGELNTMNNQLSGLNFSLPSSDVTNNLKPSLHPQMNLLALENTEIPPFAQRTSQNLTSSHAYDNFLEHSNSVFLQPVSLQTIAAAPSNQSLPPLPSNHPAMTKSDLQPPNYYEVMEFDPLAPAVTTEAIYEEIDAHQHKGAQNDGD
Sequence of UniProt P07951 (P07951 whole entry, looked up): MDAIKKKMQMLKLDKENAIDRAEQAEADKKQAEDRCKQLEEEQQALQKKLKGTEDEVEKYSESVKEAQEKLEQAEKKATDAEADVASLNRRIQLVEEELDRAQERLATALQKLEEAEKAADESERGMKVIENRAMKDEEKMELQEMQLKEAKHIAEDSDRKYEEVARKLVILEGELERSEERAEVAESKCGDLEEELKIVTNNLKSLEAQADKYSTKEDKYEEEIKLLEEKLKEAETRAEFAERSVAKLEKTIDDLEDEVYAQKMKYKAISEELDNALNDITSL
Sequence of UniProt Q8NEZ2 (Q8NEZ2 whole entry, looked up): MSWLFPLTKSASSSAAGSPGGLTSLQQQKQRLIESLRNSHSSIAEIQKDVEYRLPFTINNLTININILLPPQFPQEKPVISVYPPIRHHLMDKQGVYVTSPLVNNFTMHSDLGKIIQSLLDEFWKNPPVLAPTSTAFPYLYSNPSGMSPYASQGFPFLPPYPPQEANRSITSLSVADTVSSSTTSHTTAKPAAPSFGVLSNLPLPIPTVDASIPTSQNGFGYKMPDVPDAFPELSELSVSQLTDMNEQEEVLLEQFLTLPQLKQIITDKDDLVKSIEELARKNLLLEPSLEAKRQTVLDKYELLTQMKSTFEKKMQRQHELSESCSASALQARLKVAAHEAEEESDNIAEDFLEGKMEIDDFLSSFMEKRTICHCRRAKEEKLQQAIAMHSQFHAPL
Sequence of UniProt Q7Z7N9 (Q7Z7N9 whole entry, looked up): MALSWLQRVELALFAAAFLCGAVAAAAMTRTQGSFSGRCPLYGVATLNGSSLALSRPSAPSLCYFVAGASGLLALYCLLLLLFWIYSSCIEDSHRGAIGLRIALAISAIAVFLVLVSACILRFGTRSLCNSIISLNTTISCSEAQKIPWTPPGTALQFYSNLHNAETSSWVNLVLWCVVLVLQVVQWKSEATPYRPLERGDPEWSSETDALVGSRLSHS
Sequence of UniProt Q9P0T7 (Q9P0T7 whole entry, looked up): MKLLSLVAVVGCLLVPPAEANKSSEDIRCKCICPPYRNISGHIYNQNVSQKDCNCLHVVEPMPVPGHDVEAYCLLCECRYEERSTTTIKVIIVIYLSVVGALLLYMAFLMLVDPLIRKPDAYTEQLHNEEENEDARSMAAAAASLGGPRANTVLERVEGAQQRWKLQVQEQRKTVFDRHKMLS
Sequence of UniProt P51809 (P51809 whole entry, looked up): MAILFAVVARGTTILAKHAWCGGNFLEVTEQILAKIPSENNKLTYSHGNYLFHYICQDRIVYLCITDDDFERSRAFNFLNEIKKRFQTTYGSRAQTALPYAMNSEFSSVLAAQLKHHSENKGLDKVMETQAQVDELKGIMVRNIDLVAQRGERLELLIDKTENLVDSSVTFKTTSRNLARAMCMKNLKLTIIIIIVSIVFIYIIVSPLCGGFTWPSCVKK

Target | log2 fold change [1] | log2 fold change [2] | log2 fold change [3] | log2 fold change [4] | log2 fold change [5] | log2 fold change [6] | log2 fold change [7] | log2 fold change [8] | log2 fold change [9] | log2 fold change [10]
USP48 isoform 8 (UniProt Q86UV5) | -0.09 | -0.071 | -0.014 | 0.046 | -0.207 | -0.278 | 0.052 | 0.008 | 0.003 | -0.101
TMEM9B (UniProt Q9NQ34) | -0.019 | 0.038 | -0.083 | 0.324 (active) | 0.014 | -0.082 | -0.006 | 0.015 | 0.027 | 0.038
USP15 (UniProt Q9Y4E8) | -0.028 | -0.034 | 0.008 | -0.004 | -0.067 | -0.154 | 0.012 | 0.012 | 0 | -0.019
VPS37A (UniProt Q8NEZ2) | 0.045 | -0.011 | -0.07 | 0.053 | -0.025 | -0.143 | 0.094 | 0.045 | -0.047 | -0.066
VPS16 (UniProt Q9H269) | 0.028 | -0.073 | -0.02 | 0.043 | -0.154 | -0.29 | -0.035 | 0.1 | 0.006 | 0.061
TOE1 (UniProt Q96GM8) | -0.15 | -0.031 | 0.089 | 0.012 | 0.005 | 0.042 | 0.09 | 0.077 | -0.067 | -0.228
UGGT1 (UniProt Q9NYU2) | -0.011 | -0.027 | 0.001 | 0.001 | -0.028 | -0.007 | -0.038 | 0.028 | -0.003 | 0.023
WDHD1 (UniProt O75717) | -0.055 | 0.006 | -0.087 | -0.038 | -0.065 | -0.125 | 0 | -0.03 | -0.02 | -0.063
XPO1 (UniProt O14980) | -0.013 | -0.045 | 0.011 | 0.018 | -0.196 | -0.282 (active) | -0.04 | -0.013 | -0.001 | -0.011
TRAPPC8 (UniProt Q9Y2L5) | -0.02 | 0.015 | -0.02 | 0.011 | -0.056 | -0.071 | 0.044 | 0.072 | 0.002 | 0.003
TPM2 (UniProt P07951) | 0.013 | -0.018 | 0.027 | 0.059 | -0.053 | 0.037 | -0.163 | -0.1 | 0.079 | -0.103
TRMT10A (UniProt Q8TBZ6) | 0.056 | -0.009 | -0.065 | -0.006 | -0.107 | -0.075 | -0.01 | 0.042 | 0.02 | 0.066
TMEM161A (UniProt Q9NX61) | 0.03 | -0.015 | 0.045 | -0.059 | -0.17 | -0.395 (active) | -0.045 | 0.121 | -0.076 | 0.071
USP9X (UniProt Q93008) | -0.006 | -0.041 | -0.011 | 0.02 | -0.117 | -0.177 | 0.01 | 0.042 | 0.002 | 0.038
UFD1 isoform 1 (UniProt Q92890) | 0.025 | -0.018 | -0.005 | 0 | -0.04 | 0.04 | 0.021 | -0.04 | -0.016 | 0
TTI1 (UniProt O43156) | -0.012 | 0.009 | -0.065 | 0.1 | -0.113 | -0.059 | 0.016 | 0.13 | -0.011 | 0.074
UBAP2L isoform 1 (UniProt Q14157) | 0.076 | -0.006 | 0.007 | -0.025 | 0.016 | 0.103 | 0.029 | -0.031 | 0.073 | 0.055
VPS41 (UniProt P49754) | -0.002 | -0.033 | -0.019 | 0.052 | 0.019 | -0.383 (active) | 0.026 | 0.037 | 0.003 | 0.063
VAMP7 (UniProt P51809) | 0.018 | -0.048 | -0.041 | -0.022 | -0.006 | -0.169 | -0.001 | -0.027 | -0.011 | 0.025
WDR37 isoform 2 (UniProt Q9Y2I8) | 0.144 | -0.06 | -0.39 (active) | -0.063 | -0.118 | -0.011 | 0.126 | -0.029 | -0.015 | 0.144
TRAM1 (UniProt Q15629) | -0.036 | -0.051 | -0.032 | -0.014 | -0.016 | -0.889 (active) | 0.012 | -0.011 | 0.016 | 0.119
TMEM179B (UniProt Q7Z7N9) | 0.04 | -0.05 | -0.061 | -0.008 | -0.24 | -0.011 | -0.021 | -0.024 | 0.017 | 0.019
TMEM41A (UniProt Q96HV5) | -0.022 | -0.007 | -0.04 | 0.033 | 0.022 | 0.043 | -0.079 | -0.06 | 0.035 | 0.151
TMEM9 (UniProt Q9P0T7) | 0.076 | 0.039 | 0.012 | -0.003 | -0.07 | -0.211 | 0.064 | -0.042 | 0.067 | -0.013
TPP1 (UniProt O14773) | -0.007 | -0.01 | -0.006 | -0.025 | 0.059 | -0.492 (active) | 0.043 | -0.052 | 0.025 | -0.009
TOM1L1 (UniProt O75674) | 0.006 | -0.001 | -0.014 | -0.047 | -0.013 | 0.019 | 0.028 | -0.023 | 0.006 | -0.019
UGDH (UniProt O60701) | -0.019 | 0.03 | -0.616 (active) | -0.046 | -0.038 | 0.017 | -0.043 | -0.105 | 0.004 | 0.078
